Results published in the supplement of paper PMC8728848.
Shown is part of a subset that was picked to be rich in the strongest signals.

How the values were obtained:
Experiment in all cases: glycan array binding signal (z-score within array); higher = stronger binding
Settings in all cases: glycan notation: IUPAC condensed, linker removed
[1] = target: Fuc(a1-2)Gal(b1-3)GlcNAc(b1-2)Man(a1-3)[Fuc(a1-2)Gal(b1-3)GlcNAc(b1-2)Man(a1-6)]Man(b1-4)GlcNAc(b1-4)GlcNAc
In short: (§1)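 Arrays were curated from the Consortium for Functional Glycomics database, 3228 in total, and kept only where the protein sequence was available. Binding is expressed as a within-array Z-score. This score was averaged across arrays of the same protein sequence at different concentrations or buffers and across linkers, and negative values can be read as non-binding.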

[2] = target: Fuc(a1-2)Gal(b1-4)GlcNAc(b1-3)GalNAc
In short: as §1

[3] = target: Fuc(a1-2)[GalNAc(a1-3)]Gal(b1-4)[Fuc(a1-3)]GlcNAc(b1-3)GalNAc
In short: as §1

Fuc(a1-3)GlcNAc = target: Fuc(a1-3)GlcNAc
In short: as §1

Gal(a1-2)Gal = target: Gal(a1-2)Gal
In short: as §1

[4] = target: Gal(a1-3)Gal(b1-3)GlcNAc(b1-2)Man(a1-3)[Gal(a1-3)Gal(b1-3)GlcNAc(b1-2)Man(a1-6)]Man(b1-4)GlcNAc(b1-4)GlcNAc
In short: as §1

[5] = target: Gal(a1-3)Gal(b1-3)[Fuc(a1-4)]GlcNAc(b1-2)Man(a1-3)[Gal(a1-3)Gal(b1-3)[Fuc(a1-4)]GlcNAc(b1-2)Man(a1-6)]Man(b1-4)GlcNAc(b1-4)GlcNAc
In short: as §1

[6] = target: Gal(a1-3)Gal(b1-4)GlcNAc(b1-3)GalNAc
In short: as §1

[7] = target: Gal(a1-3)Gal(b1-4)[Fuc(a1-3)]GlcNAc
In short: as §1

Gal(b1-3)Gal = target: Gal(b1-3)Gal
In short: as §1

Gal(b1-3)Gal(b1-4)GlcNAc = target: Gal(b1-3)Gal(b1-4)GlcNAc
In short: as §1

Gal(b1-3)GalNAc = target: Gal(b1-3)GalNAc
In short: as §1

[8] = target: Gal(b1-3)GalNAc(a1-3)[Fuc(a1-2)]Gal(b1-4)Glc
In short: as §1

[9] = target: Gal(b1-3)GalNAc(a1-3)[Fuc(a1-2)]Gal(b1-4)GlcNAc
In short: as §1

Gal(b1-3)GalNAc(b1-3)Gal = target: Gal(b1-3)GalNAc(b1-3)Gal
In short: as §1

[10] = target: Gal(b1-3)GalNAc(b1-4)Gal(b1-4)Glc
In short: as §1

[11] = target: Gal(b1-3)GlcNAc(b1-2)[Gal(b1-3)GlcNAc(b1-6)]Man(a1-6)[Gal(b1-3)GlcNAc(b1-2)Man(a1-3)]Man(b1-4)GlcNAc(b1-4)GlcNAc
In short: as §1

[12] = target: Gal(b1-3)GlcNAc(b1-3)Gal(b1-4)GlcNAc(b1-2)Man(a1-3)[Gal(b1-3)GlcNAc(b1-3)Gal(b1-4)GlcNAc(b1-2)Man(a1-6)]Man(b1-4)GlcNAc(b1-4)GlcNAc
In short: as §1

[13] = target: Gal(b1-3)GlcNAc(b1-3)Gal(b1-4)GlcNAc(b1-6)[Gal(b1-3)GlcNAc(b1-3)]Gal(b1-4)Glc
In short: as §1

[14] = target: Gal(b1-3)GlcNAc(b1-6)Gal(b1-4)GlcNAc
In short: as §1

[15] = target: Gal(b1-3)[Fuc(a1-4)]GlcNAc(b1-3)Gal(b1-3)[Fuc(a1-4)]GlcNAc
In short: as §1

[16] = target: Gal(b1-3)[Neu5Ac(a2-6)]GalNAc
In short: as §1

Gal(b1-4)Glc = target: Gal(b1-4)Glc
In short: as §1

Gal(b1-4)GlcNAc = target: Gal(b1-4)GlcNAc
In short: as §1

[17] = target: Gal(b1-4)GlcNAc(b1-3)Gal(b1-4)GlcNAc(b1-2)Man(a1-3)[Gal(b1-4)GlcNAc(b1-3)Gal(b1-4)GlcNAc(b1-2)Man(a1-6)]Man(b1-4)GlcNAc(b1-4)GlcNAc
In short: as §1

[18] = target: Gal(b1-4)GlcNAc(b1-3)Gal(b1-4)GlcNAc(b1-2)Man(a1-3)[Gal(b1-4)GlcNAc(b1-3)Gal(b1-4)GlcNAc(b1-2)Man(a1-6)]Man(b1-4)GlcNAc(b1-4)[Fuc(a1-6)]GlcNAc
In short: as §1

[19] = target: Gal(b1-4)GlcNAc(b1-3)Gal(b1-4)GlcNAc(b1-3)Gal(b1-4)GlcNAc(b1-3)Gal(b1-4)GlcNAc(b1-2)Man(a1-3)[Gal(b1-4)GlcNAc(b1-3)Gal(b1-4)GlcNAc(b1-3)Gal(b1-4)GlcNAc(b1-3)Gal(b1-4)GlcNAc(b1-2)Man(a1-6)]Man(b1-4)GlcNAc(b1-4)GlcNAc
In short: as §1

[20] = target: Gal(b1-4)GlcNAc(b1-3)Gal(b1-4)GlcNAc(b1-3)Gal(b1-4)GlcNAc(b1-3)Gal(b1-4)GlcNAc(b1-3)Gal(b1-4)GlcNAc(b1-2)Man(a1-3)[Gal(b1-4)GlcNAc(b1-3)Gal(b1-4)GlcNAc(b1-3)Gal(b1-4)GlcNAc(b1-3)Gal(b1-4)GlcNAc(b1-3)Gal(b1-4)GlcNAc(b1-2)Man(a1-6)]Man(b1-4)GlcNAc(b1-4)[Fuc(a1-6)]GlcNAc
In short: as §1

[21] = target: Gal(b1-4)GlcNAc(b1-6)[Gal(b1-3)]GalNAc
In short: as §1

[22] = target: Gal3S(b1-3)[Fuc(a1-4)]GlcNAc
In short: as §1

GalNAc(a1-3)GalNAc = target: GalNAc(a1-3)GalNAc
In short: as §1

[23] = target: GalNAc(b1-4)GlcNAc(b1-2)Man(a1-3)[GalNAc(b1-4)GlcNAc(b1-2)Man(a1-6)]Man(b1-4)GlcNAc(b1-4)GlcNAc
In short: as §1

[24] = target: GalNAc(b1-4)GlcNAc(b1-3)GalNAc(b1-4)GlcNAc
In short: as §1

GlcA(b1-6)Gal = target: GlcA(b1-6)Gal
In short: as §1

[25] = target: GlcNAc(a1-4)Gal(b1-4)GlcNAc
In short: as §1

[26] = target: GlcNAc(b1-3)Gal(b1-4)GlcNAc
In short: as §1

[27] = target: GlcNAc(b1-3)Gal(b1-4)GlcNAc(b1-6)[Gal(b1-3)]GalNAc
In short: as §1

[28] = target: GlcNAc(b1-3)Gal(b1-4)GlcNAc(b1-6)[GlcNAc(b1-3)Gal(b1-3)]GalNAc
In short: as §1

[29] = target: GlcNAc(b1-3)Gal(b1-4)GlcNAc(b1-6)[GlcNAc(b1-3)]Gal(b1-4)GlcNAc
In short: as §1

[30] = target: Kdn(a2-3)Gal(b1-4)[Fuc(a1-3)]GlcNAc
In short: as §1

[31] = target: Neu5Ac(a2-3)Gal(b1-4)GlcNAc(b1-2)Man(a1-3)[Neu5Ac(a2-3)Gal(b1-4)GlcNAc(b1-2)Man(a1-6)]Man(b1-4)GlcNAc(b1-4)GlcNAc
In short: as §1

[32] = target: Neu5Ac(a2-3)Gal(b1-4)GlcNAc(b1-3)Gal(b1-3)GlcNAc
In short: as §1

[33] = target: Neu5Ac(a2-3)Gal(b1-4)GlcNAc(b1-3)Gal(b1-4)GlcNAc(b1-3)GalNAc
In short: as §1

[34] = target: Neu5Ac(a2-3)Gal(b1-4)GlcNAc(b1-3)Gal(b1-4)GlcNAc(b1-6)[Gal(b1-3)]GalNAc
In short: as §1

[35] = target: Neu5Ac(a2-6)Gal(b1-4)GlcNAc(b1-2)Man(a1-3)Man(b1-4)GlcNAc(b1-4)GlcNAc
In short: as §1

[36] = target: Neu5Ac(a2-6)Gal(b1-4)GlcNAc(b1-2)Man(a1-3)[Man(a1-6)]Man(b1-4)GlcNAc(b1-4)GlcNAc
In short: as §1

[37] = target: Neu5Ac(a2-6)Gal(b1-4)GlcNAc(b1-2)Man(a1-6)[Man(a1-3)]Man(b1-4)GlcNAc(b1-4)GlcNAc
In short: as §1

[38] = target: Neu5Ac(a2-6)Gal(b1-4)GlcNAc(b1-3)[Neu5Ac(a2-6)Gal(b1-4)GlcNAc(b1-6)]GalNAc
In short: as §1

[39] = target: Neu5Ac(a2-6)GlcNAc(b1-4)GlcNAc(b1-4)GlcNAc
In short: as §1

[40] = target: Neu5Ac(a2-8)Neu5Ac(a2-3)Gal(b1-3)GalNAc(b1-4)[Neu5Ac(a2-3)]Gal(b1-4)Glc
In short: as §1

[41] = target: Neu5Ac(a2-8)Neu5Ac(a2-8)Neu5Ac(a2-8)Neu5Ac(a2-3)[GalNAc(b1-4)]Gal(b1-4)Glc
In short: as §1

[42] = target: Neu5Gc(b2-6)Gal(b1-4)GlcNAc
In short: as §1

B1: CFEM-PPm (Pichia pastoris), F2QPV1 (protein)
chain: AVATPPACLLACAAEVVKESSDCDALNNIQCICENEGSAIHACLESTCPDGLSSTALQSFEDVCE
glycan array binding signal (z-score) [1]: -0.289 | glycan array binding signal (z-score) [2]: 1.77 | glycan array binding signal (z-score) [3]: 3.4 | glycan array binding signal (z-score) (Fuc(a1-3)GlcNAc): -0.301 | glycan array binding signal (z-score) (Gal(a1-2)Gal): -0.447 | glycan array binding signal (z-score) [4]: 0.425 | glycan array binding signal (z-score) [5]: -0.006 | glycan array binding signal (z-score) [6]: -0.284 | glycan array binding signal (z-score) [7]: -0.203 | glycan array binding signal (z-score) (Gal(b1-3)Gal): 5.41 | glycan array binding signal (z-score) (Gal(b1-3)Gal(b1-4)GlcNAc): 6.22 | glycan array binding signal (z-score) (Gal(b1-3)GalNAc): 3.57 | glycan array binding signal (z-score) [8]: 0.271 | glycan array binding signal (z-score) [9]: 0.224 | glycan array binding signal (z-score) (Gal(b1-3)GalNAc(b1-3)Gal): 5.7 | glycan array binding signal (z-score) [10]: 14.7 | glycan array binding signal (z-score) [11]: -0.203 | glycan array binding signal (z-score) [12]: -0.305 | glycan array binding signal (z-score) [13]: -0.017 | glycan array binding signal (z-score) [14]: -0.102 | glycan array binding signal (z-score) [15]: -0.034 | glycan array binding signal (z-score) [16]: 7.18 | glycan array binding signal (z-score) (Gal(b1-4)Glc): -0.356 | glycan array binding signal (z-score) (Gal(b1-4)GlcNAc): -0.105 | glycan array binding signal (z-score) [17]: 1.53 | glycan array binding signal (z-score) [18]: -0.026 | glycan array binding signal (z-score) [19]: -0.09 | glycan array binding signal (z-score) [20]: -0.233 | glycan array binding signal (z-score) [21]: 1.67 | glycan array binding signal (z-score) [22]: -0.262 | glycan array binding signal (z-score) (GalNAc(a1-3)GalNAc): -0.194 | glycan array binding signal (z-score) [23]: 0.149 | glycan array binding signal (z-score) [24]: -0.226 | glycan array binding signal (z-score) (GlcA(b1-6)Gal): 2.41 | glycan array binding signal (z-score) [25]: -0.205 | glycan array binding signal (z-score) [26]: 0.308 | glycan array binding signal (z-score) [27]: 0.543 | glycan array binding signal (z-score) [28]: -0.173 | glycan array binding signal (z-score) [29]: -0.353 | glycan array binding signal (z-score) [30]: 0.034 | glycan array binding signal (z-score) [31]: -0.218 | glycan array binding signal (z-score) [32]: -0.197 | glycan array binding signal (z-score) [33]: -0.282 | glycan array binding signal (z-score) [34]: 0.598 | glycan array binding signal (z-score) [35]: -0.215 | glycan array binding signal (z-score) [36]: -0.253 | glycan array binding signal (z-score) [37]: -0.345 | glycan array binding signal (z-score) [38]: 0.043 | glycan array binding signal (z-score) [39]: -0.354 | glycan array binding signal (z-score) [40]: 0.442 | glycan array binding signal (z-score) [41]: -0.319 | glycan array binding signal (z-score) [42]: -0.034
